Experiments:
Assay in all cases: PBM binding z-score (relative to random genomic background probes); higher = stronger binding; sequences stand for … in GC…GCGATTGACAGCGTAGAATGAAGG
[1] = tested on: PPARg:RXRa DBDmut IVT, anti-RXR (DBD mutation: RXRa K156A/R161A, NR concentration 270 nM, RXRa partner concentration 90 nM)
Method in brief: (§1)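 Probes were double-stranded and carried 34-nt variable regions with direct-repeat seeds, single-nucleotide variants, half-site ablations and random human genomic background sequences, printed on custom Agilent 4×180K protein-binding microarrays. Arrays were incubated 1 h with ligand-free nuclear receptor dimers in PBS pH 7.4, 2% milk, 0.02% Triton X-100, 1 mM DTT, 0.2 mg/mL BSA and 0.4 mg/ml salmon testes DNA. Antibodies against each partner (one per run) detected binding, and scanned fluorescence was regression-normalized. Binding z-scores use the random background probes as reference.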

[2] = tested on: PPARg:RXRa IVT, anti-PPARg (NR concentration 270 nM, RXRa partner concentration 90 nM)
Method in brief: as §1

[3] = tested on: PPARg DBDmut:RXRa IVT, anti-PPARg (DBD mutation: PPARg1 K132A/R137A, NR concentration 270 nM, RXRa partner concentration 90 nM)
Method in brief: as §1

[4] = tested on: PPARg DBDmut IVT, anti-PPARg (DBD mutation: PPARg1 K132A/R137A, NR concentration 270 nM)
Method in brief: as §1

[5] = tested on: PPARg homodimer (NR concentration 180 nM)
Method in brief: as §1

[6] = tested on: PXR:RXRa (NR concentration 270 nM, RXRa partner concentration 90 nM)
Method in brief: as §1

[7] = tested on: PXR homodimer (NR concentration 270 nM)
Method in brief: as §1

[8] = tested on: RARa:RXR (NR concentration 270 nM, RXRa partner concentration 90 nM)
Method in brief: as §1

[9] = tested on: RARa homodimer (NR concentration 270 nM)
Method in brief: as §1

[10] = tested on: RARb:RXRa (NR concentration 270 nM, RXRa partner concentration 90 nM)
Method in brief: as §1

| Sequence | PBM binding z-score [1] | PBM binding z-score [2] | PBM binding z-score [3] | PBM binding z-score [4] | PBM binding z-score [5] | PBM binding z-score [6] | PBM binding z-score [7] | PBM binding z-score [8] | PBM binding z-score [9] | PBM binding z-score [10] |
| --- | --- | --- | --- | --- | --- | --- | --- | --- | --- | --- |
| ATTGAAAGGTCGAGGTGAGTATAGAGAAAGGGAA | 0.763 | 2.77 | 1.27 | 1.65 | 2.49 | 2.7 | 0.738 | 3.64 | 1.83 | 4.28 |
| GCTAGCAGGCCATTTGGCTCACTCAATGACGGGC | 0.892 | -0.288 | -1.29 | -1.19 | -1.62 | -1.01 | -0.87 | -0.778 | -0.899 | -0.0959 |
| CGTCCAAGGTCATCAGGTCAGTGAAAGCGACGTG | 3.92 | 4.54 | 1.13 | -0.42 | 3.58 | 4.88 | 1.66 | 5.46 | 1.46 | 5.43 |
| GATACCGGGTCAGCTAGAGGCCAGAGTATGGAAA | 0.693 | 2.49 | -0.62 | -0.769 | 1.94 | 2.41 | -0.56 | 3.53 | -0.152 | 3.28 |
| ATACCAAGGTGATCGTGAGCTCGTTGATACTAAC | 0.283 | 1.08 | 0.353 | 0.874 | 0.404 | -0.0195 | -0.182 | 0.256 | 0.0437 | 0.555 |
| CCTACTGGGCCAAGGTCATTGAACAGTCAAAGCA | 3.68 | 4.69 | -0.3 | -0.825 | 1.5 | 3.32 | 0.99 | 3.5 | -0.309 | 3.5 |
| CGATCTAGGTCAAGGACAGTGAATCTCCGCACGC | 7.91 | 8.16 | 4.56 | 2.13 | 2.28 | 0.815 | 0.057 | 2.01 | 0.269 | 3.87 |
| TCATATAGGTAAATGCTAGGTGAGAGTCCGATCT | 3.83 | 2.57 | 0.808 | 0.825 | 0.0695 | 0.187 | 0.158 | 0.343 | 0.662 | 0.218 |
| ACTAGCAGTCCAAGGGTCACTCAAGATTAGTCCG | -0.304 | 1.77 | 0.198 | -0.0845 | 1.69 | 3.03 | 0.168 | 3.39 | -0.132 | 3.35 |
| CGTCCAAGGTCAAAGGGCAGTGAAGAGATGACGG | 2.96 | 4.49 | 0.0203 | 0.196 | 2.9 | 4.98 | 1.24 | 6.27 | 1.01 | 5.36 |
| AGTCAAAGTTCATCTAGGTAAGGTAAGATATGCT | 0.598 | 3.32 | 1.53 | 0.676 | 3.1 | 5.24 | 5.75 | 3.9 | 1.68 | 4.91 |
| TCTCGGCGGACACGAAGGTCAGAGCTTTCCAGAG | 0.413 | 0.291 | -0.613 | -1.55 | 0.53 | 1.09 | -0.42 | 1.09 | -0.212 | 2.45 |
| CAAACTAGGTCCCCGGAAGGTCAAAGTCCGCATG | 4 | 4.13 | 0.31 | 0.647 | 3.1 | 3.72 | 1.36 | 3.99 | 0.686 | 3.24 |
| ATCTCTAGGTAAAGCTAGTTCAGTGAATGCAAAT | 2.03 | 1.83 | 0.606 | 0.732 | 0.371 | 1.07 | 0.241 | 0.383 | 0.278 | 0.0194 |
| CCTTACGGGTCACTCCAGGTTTTAGCATCGGAGT | 2.81 | 3.28 | 2.95 | 0.802 | 3.03 | 3.61 | 0.181 | 4.14 | 0.643 | 3.68 |
| CCTGCTAGGTCACTGGTCAGCTAAAGCAGCTCGC | 4.87 | 4.51 | 0.683 | -0.736 | 1.51 | 1.27 | -0.378 | 2.08 | -0.0661 | 3.92 |
| GCATATAGGTAATACAGGGTGAAAGTCCGATTGT | 4.15 | 3.22 | 1.15 | 0.404 | 1.08 | 0.411 | 0.164 | 1.35 | 0.52 | 0.281 |
| GGAACGAGGGCAACGTTGATAGCATCTGTCGACG | 4.02 | 3.49 | 0.439 | 0.351 | -0.132 | 0.282 | -0.723 | 0.65 | -0.381 | 2.32 |
| CCTACTGGGCCATCTGGTCATTGATATCAACGTT | 3.95 | 4.15 | 0.821 | 0.613 | 0.5 | -0.397 | -0.43 | -0.692 | 0.0969 | 0.606 |
| CCTGCTATGTCATGGTCAGCTAATCTACAGTATG | 0.893 | 0.445 | 0.205 | 0.546 | -0.0268 | -0.217 | -0.359 | -0.187 | -0.218 | 0.913 |
| ATCGAAAGGTCGACGGGGTGAGTATACACCGTTT | 0.683 | 2.19 | 1.15 | 0.814 | 2.18 | 3.64 | 1.33 | 4.46 | 0.456 | 3.98 |
| TAGCCTAGGTCAGATCGGGCCACTATACGCTATA | 0.727 | 1.46 | -0.3 | -0.905 | 0.204 | 1.73 | -0.326 | 1.39 | -0.348 | 3.01 |
| TCAGACAGGTGAAGGTAACCCAGGTACGCAGTCG | 2.61 | 2.16 | 0.501 | -0.304 | 0.633 | 0.747 | 0.22 | 0.961 | 0.035 | 1.44 |
| ATGGAAAGGTCGAGGTGAGTATAGAGAAAGGGAA | 0.536 | 2.48 | 1.74 | 0.527 | 1.67 | 2.55 | 1.05 | 3.1 | 1.32 | 4.07 |
